Laboratory results: PubChem BioAssay (NCATS)
Inconclusive results are not listed. Where a call stands in place of a potency, no number is given. The source made the active and inactive calls. The call rests on the fitted dose curve; in most records, active means well fitted inhibition curve with a large enough effect; inconclusive means small, poorly fitted or top-dose-only effect; inactive means flat fitted curve, though single readings scatter.

experiment: P-glycoprotein substrates identified in KB-8-5-11 adenocarcinoma cell line, qHTS therapeutic library screen (AID 1346987); conditions: KB-8-5-11 (P-gp overexpressing) viability, CellTiter-Glo, 72 h; series mostly up to 44.5 µM; further: nearly all actives have a fitted effect of over 65% in size
Method in brief: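 Compounds are pinned in dose-response onto KB-8-5-11 cells (500 cells/well, colchicine-free medium) and left 72 h at 37 degree C. CellTiter-Glo luminescence then yields AC50 values.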
Potency means the concentration at half of the fitted maximal effect.

**Q.** Which Potency does the source give for `Cn1nc(C(C)(C)C)cc1C(=O)N[C@@H](Cc1cccc(Cl)c1)C(=O)NCC#N` here?
**A.** Its Potency is “inactive”.

**Q.** With `CN(C)c1ccnc2sc3c(=O)n(N4CCCCCC4)cnc3c12` as the compound, how does the Potency read?
**A.** The Potency was “inactive”.

**Q.** With `Cc1ccc(C)c(NC(=O)[C@@H]2CCCN2S(=O)(=O)c2cccc3cccnc23)c1` as the compound, how does the Potency read?
**A.** The Potency was “inactive”.

**Q.** For `Nc1ncnc2c1c(-c1ccc(Cl)cc1)nn2-c1cccc(-c2cnnn2Cc2cccc(-c3ccccc3)c2)c1`, which Potency is on record?
**A.** The Potency was 16.4 µM (active).

**Q.** For `C=CC(=O)N1CCC[C@@H](n2nc(-c3cccc(C(=O)Nc4ccc(C(C)C)c(C)c4)c3)c3c(N)ncnc32)C1`, which Potency is on record?
**A.** Its Potency is “inactive”.

**Q.** With `C/C=C(\C)C(=O)OC1C=C(C)CC(OC(=O)c2ccc(O)cc2)C2C1(C)CCC2(O)C(C)C` (centres undefined) as the compound, how does the Potency read?
**A.** Its Potency is “inactive”.

**Q.** With `Cc1cccc(C#Cc2cc(F)cc(C#N)c2)n1` as the compound, how does the Potency read?
**A.** Its Potency is “inactive”.

**Q.** Which Potency does the source give for `CCn1c(=O)c(-c2ccc(Cl)cc2Cl)cc2cnc(Nc3ccc(N4CCNCC4)c(F)c3)nc21` here?
**A.** Its Potency is 20.6 µM (active).

**Q.** Which Potency does the source give for `O=C(NCC(=O)N1CCCC1)Nc1ccc2cnccc2c1` here?
**A.** Its Potency is “inactive”.

**Q.** Which Potency does the source give for `CCC(CC)C(c1ccc(Nc2nc3ccccc3s2)cc1)n1cncn1` (centres undefined) here?
**A.** Its Potency is 23.1 µM (active).

**Q.** With `O=C(NCCN1CCC(n2c(=O)[nH]c3ccccc32)CC1)c1cc2cc(F)ccc2[nH]1` as the compound, how does the Potency read?
**A.** The Potency was “inactive”.

**Q.** With `CC(=O)O[C@@H]1C[C@@]2(C)C(CC[C@]3(C)C2CC=C2C4CC(C)(C)CC[C@]4(C(=O)O)CC[C@]23C)C(C)(C)[C@H]1O` (some centres undefined) as the compound, how does the Potency read?
**A.** The Potency was “inactive”.

**Q.** Which Potency does the source give for `Nc1c(S(=O)(=O)c2ccccc2)c2nc3ccccc3nc2n1-c1ccc(F)cc1` here?
**A.** The Potency was “inactive”.

**Q.** For `O=C(NCCCNc1nc(Nc2cccc(CN3CCOCC3)c2)ncc1C1CC1)C1CCC1`, which Potency is on record?
**A.** The Potency was 10.3 µM (active).

**Q.** For `CC(=O)OC[C@]12[C@H](OC(C)=O)[C@H](OC(=O)c3ccccc3)[C@@H]3[C@@H](OC(C)=O)[C@]1(OC3(C)C)[C@H](C)C[C@H](OC(C)=O)[C@@H]2OC(=O)c1ccccc1`, which Potency is on record?
**A.** The Potency was “inactive”.

**Q.** With `O=C(NC1CCC1)c1ccc(C#Cc2cccc(F)c2)nc1` as the compound, how does the Potency read?
**A.** The Potency was “inactive”.

**Q.** With `CC(O)(C(=O)C1CC1(CO)COC1OC(CO)C(O)C(O)C1O)C1C(O)CC2C3CC=C4CC(O)CC(O)C4(C)C3C(O)CC21C` (centres undefined) as the compound, how does the Potency read?
**A.** The Potency was 0.611 µM (active).

**Q.** For `COc1cc2c(cc1OCCCN1CCCC1)N=C(N)C21CCC1`, which Potency is on record?
**A.** The Potency was “inactive”.

**Q.** Which Potency does the source give for `C=C(C(=O)O)[C@@H]1CC=C(CCC(C)=O)[C@@H](C)CC1` here?
**A.** Its Potency is “inactive”.

**Q.** For `COc1c2c(c(C)c3c1C(=O)OC3)O[C@@]1(C)C[C@@H](OC(C)=O)[C@]34O[C@](OC)(CC[C@]3(C)[C@H]1C2)OC4(C)C`, which Potency is on record?
**A.** Its Potency is “inactive”.

**Q.** Which Potency does the source give for `CC(NCCCc1cccc(C(F)(F)F)c1)c1cccc2ccccc12` (centres undefined) here?
**A.** The Potency was “inactive”.

**Q.** Which Potency does the source give for `Cc1cc(F)ccc1-c1nc(NCCN=C(N)NC#N)nc2c1ccc(=O)n2-c1c(F)cccc1F` here?
**A.** The Potency was “inactive”.

**Q.** With `N#CC(CCCN1CCC(O)(c2ccc(Cl)cc2)CC1)(c1ccccc1)c1ccccc1` as the compound, how does the Potency read?
**A.** Its Potency is 20.6 µM (active).

**Q.** Which Potency does the source give for `CC1(C)CCCC2(C)C1C(=O)C=C(C(=O)O)C2(O)C(=O)O` (centres undefined) here?
**A.** Its Potency is “inactive”.

**Q.** With `O=C(O)c1cccc(-c2ccc(-c3cn(C(=O)N4CCCCC4Cc4ccccc4)nn3)cc2)c1` (centres undefined) as the compound, how does the Potency read?
**A.** Its Potency is “inactive”.

**Q.** Which Potency does the source give for `O=C(C1CCCCC1)N(CCN1CCN(c2ccccc2O)CC1)c1ccccn1` here?
**A.** The Potency was “inactive”.

**Q.** Which Potency does the source give for `C=C1/C(=C/C=C2\CCC[C@]3(C)[C@@H]([C@H](C)/C=C/[C@H](O)C4CC4)CC[C@@H]23)C[C@@H](O)C[C@@H]1O` here?
**A.** The Potency was “inactive”.

**Q.** For `O=C(Nc1ccc(-c2ccnc(Nc3ccc(N4CCOCC4)cc3)n2)cc1)C1CCCN1` (centres undefined), which Potency is on record?
**A.** The Potency was 14.6 µM (active).

**Q.** With `C=C1C(=O)O[C@@H]2[C@H]3C(C)=CC(=O)C3=C(C)[C@@H](OC(=O)/C(C)=C\C)[C@H](O)[C@@H]12` as the compound, how does the Potency read?
**A.** Its Potency is “inactive”.

**Q.** For `C/C(=C/C=C\C=C\Cc1cnco1)[C@@H](O)C(C)(C)C(N)=O`, which Potency is on record?
**A.** The Potency was “inactive”.

**Q.** Which Potency does the source give for `O=C(Nc1ccnc(NC(=O)C2CC2)c1)c1c(Cl)cccc1Cl` here?
**A.** The Potency was 8.2 µM (active).

**Q.** For `CC[C@@H](C)Nc1cc(C(=O)NC2CC3CCC(C2)N3c2ccc(C(=O)C3CC3)cn2)c(C)cc1C(N)=O` (some centres undefined), which Potency is on record?
**A.** Its Potency is 0.13 µM (active).

**Q.** For `C[C@@H](NC(=O)C(=O)c1c[nH]c2ccc([N+](=O)[O-])cc12)c1ccccc1`, which Potency is on record?
**A.** Its Potency is “inactive”.

**Q.** Which Potency does the source give for `COc1cc(/C=N\NC(=O)c2ccc3c(c2)OCO3)ccc1OCc1ccccc1` here?
**A.** The Potency was “inactive”.

**Q.** With `CNCc1cc(-c2ccccc2F)n(S(=O)(=O)c2cccnc2)c1` as the compound, how does the Potency read?
**A.** The Potency was “inactive”.

**Q.** With `C=C(C)C(=O)O[C@H]1C[C@@](C)(O)C2(O)CCC(C)(/C=C3/OC(=O)C(COC)=C31)O2` (some centres undefined) as the compound, how does the Potency read?
**A.** The Potency was 6.4 µM (active).

**Q.** Which Potency does the source give for `C/C=C/C=C/c1cc2c(C=O)c(O)c(CC=C(C)C)cc2o1` here?
**A.** Its Potency is “inactive”.

**Q.** With `O=C(Nc1cc(C(F)(F)F)cc(C(F)(F)F)c1)c1cnc(Cl)nc1C(F)(F)F` as the compound, how does the Potency read?
**A.** Its Potency is 16.4 µM (active).

**Q.** With `CO[C@@H]1CC(OC2CCC3(C)C(CCC45CCC(C6=CC(=O)OC6)C(C)(CCC43)C5=O)C2)O[C@H](C)[C@@H]1O[C@@H]1O[C@H](CO[C@@H]2O[C@H](CO)[C@@H](O)[C@H](O)[C@H]2O)[C@@H](O)[C@H](O)[C@H]1O` (some centres undefined) as the compound, how does the Potency read?
**A.** Its Potency is 4.37 µM (active).
